An excerpt weighted towards active compounds, which were near 19% of everything screened.
DT40 TDP1 no CPT – qHTS for Inhibitors of human tyrosyl-DNA phosphodiesterase 1 (TDP1): qHTS in cells in absence of CPT; DT40 Tdp1-/- hTDP1 cells, no CPT, ATP luminescence, 48 h; Potency, µM (series often up to 46.2 µM), without a hit: at the top dose activity change, negative = growth inhibition, actives largely listed as inhibitors; 420,000 compounds, 15% hits; AID 686978, 2013; also: potency is read from the fitted curve at half-maximal effect; nearly all actives have a fitted effect of over 55% in size
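Luminescent ATP content (CellTiter-Glo) served as the growth readout. Knockout chicken DT40 cells expressing human TDP1 were exposed to compounds without camptothecin for a minimum 48 hr at 37 °C.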
HT1080-NT tox – kills 2HG-producing HT-1080-NT fibrosarcoma cells. HT-1080-NT fibrosarcoma viability, CellTiter-Glo ATP luminescence, 48 h. Potency, µM (series often up to 46.1 µM), for the others: top-dose activity, negative = less viability, actives largely listed as cytotoxic. 360,000 compounds, 1.6% hits. AID 686970;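 also: NT is the 2HG producing partner of a matched IDH1 knockdown line; potency is read from the fitted curve at half-maximal effect; 0% = DMSO-treated cells and -100% = media-only wells without cells; nearly all actives have a fitted effect of over 55% in size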
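Luminescent CellTiter-Glo readout after 48 hours of compound exposure at 37 degrees C defined viability of HT-1080-NT cells. Activity was normalized to DMSO wells and cell-free media wells; concentration-response curves were fitted and assigned curve classes.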
uPA generation – inhibitors of cell surface uPA generation. cell surface uPA generation assay, qHTS. Potency, µM (top dose mostly 38.3 µM), for inactives: at the top dose activity change, negative = inhibition, most hits filed as inhibitors. 330,000 compounds, 0.31% hits; active = well fitted inhibition curve with a large enough effect; inconclusive = small, poorly fitted or top-dose-only effect; inactive = no such curve, though single readings can be large or run the other way; tested in mouse RAW 264.7 cells; also: potency is read from the fitted curve at half-maximal effect; nearly all actives have a fitted effect of over 55% in size
IL-1B inflam inh – inflammasome signaling inhibition, IL-1 beta readout | THP-1 LPS/ATP IL-1B secretion, AlphaLISA, 16 h; active compounds read low | activity change, % at 57.5 µM | 360,000 compounds, 4.7% hits | AID 743279; in the data active = activity change below about -50%; inconclusive = mostly about -30% to -49%
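THP-1 cells pretreated 1 hr with compounds (up to 57.5 uM final), then stimulated with LPS (250 ng/mL final) plus ATP (1.25 mM final); secreted IL-1B measured by AlphaLISA after 16 hr, decreased signal indicating inhibition.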
HT1080 IDH1KD tx – HT-1080 IDH1 knockdown cell toxicity (counter line); HT-1080 IDH1 knockdown viability, ATP luminescence, 48 h; Potency, µM (top dose mostly 46.1 µM), for inactives: top-dose activity, negative = toxicity, most hits filed as cytotoxic; AID 686971; 360,000 compounds, 2% hits;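 also: potency is read from the fitted curve at half-maximal effect; 0% = DMSO wells and -100% = cell-free medium wells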
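Using the IDH1-knockdown HT-1080 line run in the same batch and compound series as the NT line, viability after 48 h at 37 °C was determined by CellTiter-Glo luminescence and expressed as % activity.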
DT40 TDP1 CPT – DT40-hTDP1 cell growth loss with CPT | 420,000 compounds, 12% hits | Potency, µM (highest dose often 46.2 µM), without a hit: at the highest dose activity change, negative = growth inhibition, hits mostly inhibitors | chicken DT40 Tdp1-/-;hTDP1 cells + 20 nM CPT, ATP luminescence, 48 h; also: potency is read from the fitted curve at half-maximal effect; nearly all actives have a fitted effect of over 55% in size
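Cell growth measured by CellTiter-Glo luminescence after a minimum 48 h, 37 C compound exposure with 20 nM CPT in Tdp1-knockout DT40 cells stably expressing hTDP1, seeded 400/well; qHTS titration format.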
An asterisk follows results filed as active; i = inactive; ? = inconclusive; . = no result given. Unless noted, calls follow the shape of the dose curve; as a rule, active = well fitted curve in the direction sought with a large enough effect; inconclusive = small, poorly fitted or top-dose-only effect, or another doubt; inactive = no such curve, though single readings can be large; an effect the other way counts as inactive or inconclusive. Unless noted, % is scaled to controls: 0 for no effect and ±100 for the full control effect.

SMILES	DT40 TDP1 no CPT	HT1080-NT tox	uPA generation	IL-1B inflam inh	HT1080 IDH1KD tx	DT40 TDP1 CPT
FC(F)(F)c1ccccc1/C=N/n1c(COc2ccccc2)n[nH]c1=S	-8%	0%	-9%	-23	-3%	-3%
CC1CN(S(=O)(=O)c2ccc(Cl)c(S(=O)(=O)N3CC(C)OC(C)C3)c2)CC(C)O1 (stereo not drawn)	15µM*	0%	-1%	21	-1%	?
Cc1ccc(S(=O)(=O)/N=C(\Sc2ccccc2)c2ccccc2)cc1	6.5µM*	26%	.	-50*	-25%	5.8µM*
Cc1cccc(CN2CCc3nnc(C(C)NC(=O)C4CCOCC4)n3CC2)c1 (stereo not drawn)	0%	.	.	.	.	14%
N#Cc1ccc(C23CC4(C2)[C@H](CN(CC2CCCCC2)[C@@H]4c2ccccc2)C3c2ccc(Cl)nc2)cc1 (stereo partly drawn)	15µM*	-13%	-9%	3	-4%	13µM*
Cc1ccc2nc(COc3ccccc3NC(=O)COc3ccccc3Cl)cc(=O)n2c1	-15%	.	.	.	.	-5%
FC(F)(F)c1ccc(Cl)c(NC(=S)N/N=C/c2ccccc2Cl)c1	?	-9%	?	52	-29%	?
CCOC(=O)c1c(NC(NC(=O)C(C)C)C(Cl)(Cl)Cl)sc2c1CCC2 (stereo not drawn)	16µM*	-10%	-3%	1	-18%	15µM*
COc1cc2ccc(C(C)=NNC(N)=S)cc2cc1OC	15µM*	-5%	.	-25	-1%	?
COc1ccc(C(=O)NCC(=O)N=Nc2c(O)n(C)c3ccccc23)cc1OC	-2%	2%	3%	?	1%	-9%
Cn1cccc1C(=O)N1CCC2(CC1)CCN(c1ccc(-c3ccccc3)cc1)CC2	8.2µM*	.	.	.	.	9.2µM*
CCC(=O)Nc1ccc2nc(SCc3ccccc3)sc2c1	13µM*	.	.	.	.	?
CN(C)CCNC(=O)C1CCN(c2nc3ccccc3[nH]2)CC1	-1%	.	.	.	.	-14%
CCOc1ccc(NC(=S)N2CCCN(Cc3cccc(Cl)c3)C2)cc1	?	-1%	-3%	-61*	?	?
[O-][n+]1onc2c1CCc1c-2nn(-c2ccccc2Cl)[n+]1[O-]	15µM*	?	?	-74*	11µM*	13µM*
COc1cccc(-c2cnc3c(NC(C)=O)cc(-c4cccc(C(=O)N(C)C)c4)cn23)c1	?	23%	.	11	18%	?
COC(=O)CN1C(=O)CSc2ccc(S(=O)(=O)Nc3cccc(Cl)c3C)cc21	?	.	.	.	.	-3%
Cc1nn(-c2ccccc2)c(-n2cccc2)c1C(=O)NCc1ccccc1Cl	26µM*	.	.	.	.	21µM*
CCOC(=O)C1CCCN(c2nc3ccccc3nc2C(C#N)C(=O)OCCOC)C1 (stereo not drawn)	21µM*	-5%	1%	-18	-8%	?
COC(=O)c1ccc(/C=N/NC(=O)C2CC(=O)N(c3ccc(OC)cc3)C2)cc1 (stereo not drawn)	-2%	-4%	7%	12	-1%	-20%
CCCCOc1ccc(C2OC34CCCCC3C(C#N)(C#N)C2(C#N)C(=N)O4)cc1 (stereo not drawn)	-3%	12%	3%	4	3%	-7%
CC(C)(C)C1CCC(N2CCN(c3ccccc3)CC2)CC1 (stereo not drawn)	?	1%	7%	0	1%	?
FC(F)(F)c1ccnc(Sc2n[nH]c(C(F)(F)F)n2)c1	?	-5%	0%	44	-8%	-26%
Cc1ccccc1-c1nc2c3c(-c4ccccc4)c(-c4ccccc4)oc3ncn2n1	-7%	.	.	.	.	4%
O=C(CSc1nc2ccccc2n1Cc1ccccc1)N1CCN(c2ccc(F)cc2)CC1	-23%	.	.	.	.	-14%
SMILES	DT40 TDP1 no CPT	HT1080-NT tox	uPA generation	IL-1B inflam inh	HT1080 IDH1KD tx	DT40 TDP1 CPT
CC1(C)OC(=O)C2=C(C[C@@H](C3CCCCC3)O[C@H]2c2ccccc2)O1	16µM*	?	.	42	?	?
Cc1c(C#N)c(N)nc(Cl)c1C#N	?	?	-6%	-168*	?	-28%
Nc1c(C(=O)c2ccccc2)sc(Nc2ccccc2)c1S(=O)(=O)c1ccccc1	?	-3%	4%	-3	-22%	?
COc1cc2c(cc1OC)C(c1cc(OC)c(O)c(OC)c1)CC(=O)N2 (stereo not drawn)	0%	.	.	.	.	16%
CCCS(=O)(=O)NC(=O)C1(C)CCN(C(=O)c2cc(F)cc(F)c2)C1 (stereo not drawn)	8%	14%	.	19	?	-63%
Cc1nc(SCC(=O)c2cc(C)n(C3CC3)c2C)c2ccccc2n1	7.3µM*	5%	.	8	2%	8.2µM*
CCOc1ccc(CNC(=O)C2CCN(Cc3cc4ccccc4n3Cc3ccccc3C)CC2)cc1	23µM*	.	.	.	.	13µM*
O=C(Cc1cccs1)Nc1cccc(C(=O)Nc2ccco2)c1	?	?	-7%	-20	11µM*	-7%
Cc1ccc(NC(=O)CN2CCC(Cc3ccccc3)CC2)cc1S(=O)(=O)N(C)C	?	?	?	-54*	?	?
CCc1nn(CC(=O)NCCCN2CCc3ccccc3C2)c(=O)c2cc3sccc3n12	?	-5%	-18%	-28	-19%	23µM*
CCOC(=O)c1c(-c2ccc(OC)cc2)csc1NC(=O)COc1ccc2c(C)cc(=O)oc2c1	16µM*	9%	6%	6	16%	23µM*
Cc1[nH]c2ccccc2c1C(c1ccncc1)N1CCCCC1 (stereo not drawn)	16µM*	11%	0%	33	-2%	13µM*
CSc1nc(C)cc(OCC(=O)N/N=C/c2ccccc2O)n1	?	?	-16%	49	?	2.9µM*
C/C(CC(=O)Nc1ccc(Cl)cn1)=N\NC(=O)Cc1cccs1	-5%	-15%	-1%	26	0%	0%
Cc1ccc(CN2CCSc3ccc(C(=O)N4CCN(c5cccc(C)c5C)CC4)cc32)cc1	5.2µM*	.	.	.	.	8.2µM*
CCc1ccccc1NC(=O)c1cc(S(=O)(=O)N2CCCC2)cn1C	-10%	.	.	.	.	?
O=C(C1=C[C@@H](C2CCCCC2)C[C@@H](OCc2ccc(CO)cc2)O1)N1CCN(Cc2ccccc2)CC1	16µM*	?	?	-59*	?	21µM*

Screening results as filed in PubChem.
